This is one part of a sample in which hits are shown more often than they occur.
CRE-bla Fsk: alters forskolin-stimulated CRE reporter signaling in CHO cells; CHO CRE-bla reporter (cAMP response element driving beta-lactamase), forskolin EC10, beta-lactamase ratio; Potency, µM (series often up to 38.2 µM), for the others: at the top dose activity change, negative = inhibition, hits mostly activators; 2.5% of 71,000 active; AID 662; active = well fitted activation curve with a large enough effect in the signal ratio, with a control signal flat, not every such curve was filed as active; inconclusive = small, poorly fitted or top-dose-only effect, or effect the other way, or a change in a side signal; the % refers to the signal ratio; also: % of control where 0% means no effect
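Forskolin analogue NKH 477 at EC10 stimulated CRE-driven beta-lactamase in CHO cells alongside compound dilution series. Beta-lactamase was measured with CCF4, excitation 405 nm, emission ratio 460/530 nm.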
IkB sig inh: IkB pathway inhibition in ABC-DLBCL cells; ABC-DLBCL IkBa-CBG/CBR dual luciferase ratio, 4 h; response scale: scaled: untreated 0%, proteasome inhibitor 100%; Potency, µM (titrated, usually from 57.1 µM), for inactives: at the top dose IkBa stabilization activation; 0.04% of 110,000 active; active = well fitted curve in the direction sought with a large enough effect in the signal ratio, not every such curve was filed as active; inconclusive = small, poorly fitted or top-dose-only effect, or a change in a side signal; the % refers to the signal ratio;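 also: the direction sought is a rising ratio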
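Luminescence ratio of IκBα-fused green versus native red beetle luciferase in OCI-Ly3 cells, 4 h post-doxycycline with compound; red signal alone, scaled from basal (0%) to zero light (-100%), flagged nonspecific or cytotoxic effects.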
ERK AVP inh: inhibitors of vasopressin-stimulated ERK signaling pathway; HEK293-V1b, vasopressin-stimulated pERK AlphaScreen; Potency, µM (doses to about 57.5 µM), for the others: at the top dose activity, negative = inhibition, usual class: inhibitors; 0.99% of 72,000 active; AID 995; also: % is scaled to controls: 0 for no effect and ±100 for the full control effect; nearly all actives have a fitted effect of over 55% in size
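Overnight-seeded V1b-HEK293 cells in 1% FBS got compound, then vasopressin (25 nM final, 5 min, 37C), then lysis buffer. AlphaScreen detection of phospho-ERK; activity normalized to basal and full-stimulation controls.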
Peg3 imprint: genomic imprint erasure induction; mouse ES Peg3-LacZ reporter, beta-gal luminescence, 40 h; Potency, µM (top dose mostly 60.7 µM), inactives show at the highest dose activity change, positive = activation, most hits filed as activators; 0.02% of 110,000 active; AID 1948
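Imprint erasure is scored as LacZ activity from the silenced maternal Peg3 allele in feeder-free female ES cells cultured 40 h with LIF. Luminescence is normalized to in-plate negative controls and fitted to the Hill equation.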
* marks the source's active call; other numbers are inactive results; u = inconclusive; x = not tested or not shown; [ ] = remark or other dose. Unless noted, calls follow the shape of the dose curve; as a rule, active = well fitted curve in the direction sought with a large enough effect; inconclusive = small, poorly fitted or top-dose-only effect, or another doubt; inactive = no such curve, though single readings can be large; an effect the other way counts as inactive or inconclusive. Potency is read from the fitted curve at half-maximal effect.

SMILES	CRE-bla Fsk	IkB sig inh	ERK AVP inh	Peg3 imprint
Cc1cc2c(c(=O)o1)[C@@H](O)[C@H]1O[C@@H]1C2=O	x	x	5%[11.5 µM]	x
Cc1cc(N)n(-c2nc(-c3cccnc3)nc3ccccc23)n1	7.9µM*	-1%	18%	1%
C/C(Cl)=C/Cn1c(SCc2ccc(Cl)cc2)nc2c1c(=O)[nH]c(=O)n2C	23%	-1%	6%	5%
O=C(O)c1ccc2cc(-c3ccc(O)c(C45CC6CC(CC(C6)C4)C5)c3)ccc2c1	x	x	u	-27%
Nc1ncnc2c1ncn2[C@@H]1O[C@@H](COP(=O)(O)OP(=O)(O)OP(=O)(O)OP(=O)(O)OC[C@@H]2O[C@@H](n3cnc4c(N)ncnc43)[C@@H](O)[C@H]2O)[C@H](O)[C@@H]1O	2%	1%	-7%	x
COc1ccc(-c2coc3ccc(O[C@@H]4O[C@@H](COC(C)=O)[C@@H](OC(C)=O)[C@@H](OC(C)=O)[C@H]4OC(C)=O)c(OC(C)=O)c3c2=O)cc1	10%	0%[11.4 µM]	x	x
O=C(O)[C@H](C1NCCS1)N1Cc2ccccc2C1 (stereo partly drawn)	x	x	x	2%[10.9 µM]
COc1ccc(C(=O)Nc2nc(-c3cccs3)cs2)cc1	u	u	u	-16%
Cc1nc2ncnn2c(N2CCC(C(=O)NC3CCCC3)CC2)c1Cc1ccccc1	-1%	3%	19%	x
COc1ccc(NC(=O)Nc2ccc3c(c2)N(C)C(=O)CS3)cc1OC	u	14%	25µM*	-3%
CC(C)Oc1ccccc1C1CC(=O)Nc2cc3c(cc21)OCO3 (stereo not drawn)	5µM*	u	15%	-27%
COC(=O)c1cccc(Nc2nc3ccccc3nc2C)c1	u	-4%	25µM*	-17%
COc1cc2c(cc1OC)-c1cc(NC3CCCCCC3)nc(=O)n1CC2	1µM*	-2%	u	-12%
Cc1c(C(=O)OCC2CCCO2)[nH]c2c1C(=O)CC(c1ccc(N(C)C)cc1)C2 (stereo not drawn)	u	u	25µM*	-21%
Cc1ccc(S(=O)(=O)c2cc3c(=O)n4ccccc4nc3n(Cc3ccco3)c2=N)cc1C	u	u	19%	-47%
O=C(O)[C@@H](O)[C@@H](O)[C@@H](O)[C@@H](O)c1nc2ccccc2s1	-12%[7.6 µM]	0%[11.4 µM]	9%[11.5 µM]	1%[10.9 µM]
Cc1c(N=Cc2c(O)n(Cc3ccco3)c(=O)c3ccccc23)c(=O)n(-c2ccccc2)n1C	3.2µM*	1%	-6%	-18%
COc1ccc(Cl)cc1NS(=O)(=O)c1ccc(S(=O)(=O)N2CCCC2)cc1	-15%	u	25µM*	-10%
CCc1ccccc1NC(=O)Cn1c(-c2nonc2N)nc2ccccc21	x	u	x	-7%[10.9 µM]
CCCCc1nc2c(c3c1CC(C)OC3)CN(CCC(C)C)CC2 (stereo not drawn)	x	x	7%[11.5 µM]	x
Cc1cc(O)c(C(C)C)cc1CN1CCCCC1	-7%[7.6 µM]	-1%[11.4 µM]	u	-12%[10.9 µM]
CCNc1ncc2nc(-c3ccc(OC)cc3)c(=O)n(CCC#N)c2n1	u	1%[11.4 µM]	-2%	-6%
O=C(O)/C=C\c1cnc[nH]1	1%	0%	-8%	x
c1ccc(C2=Nn3c(nnc3-c3cc(-c4ccccc4)n[nH]3)SC2)cc1	u	u	25µM*	-18%
COc1ccc(-n2nnnc2SCC(=O)N2C(C)CCCC2C)c(OC)c1 (stereo not drawn)	12%	1%	-7%	-11%
SMILES	CRE-bla Fsk	IkB sig inh	ERK AVP inh	Peg3 imprint
Oc1ccccc1-c1nc(NCC2CCCO2)c2ccccc2n1 (stereo not drawn)	u	u	32µM*	-18%
O=C1[C@@H]2[C@@H]3C=C[C@H]([C@@H]2C(=O)N1CN1CCSCC1)[C@@H]1[C@@H]2C(=O)N(CN4CCSCC4)C(=O)[C@@H]2[C@H]31	0%[7.6 µM]	0%[11.4 µM]	-10%[11.5 µM]	x
COCCn1c(-c2ccccc2)nc2oc3ccccc3c(=O)c2c1=O	u	0%	-5%	-13%
CN(C)C(=O)c1ccc(-c2ccc3ncnc(NC4CCNCC4)c3c2)cc1	-5%	2%[11.4 µM]	10%	-25%
COc1ccccc1CNc1cc(-c2ccccc2C)ncn1	15%	13%[11.4 µM]	-28%	-12%
Cn1c(=O)c2[nH]c(CCCCc3nc4c([nH]3)c(=O)n(C)c(=S)n4C)nc2n(C)c1=S	2%[7.6 µM]	1%[11.4 µM]	-6%[11.5 µM]	1%[10.9 µM]
CCN(CC)CCCNc1cc2n(c(=O)n1)CCc1cc(OC)c(OC)cc1-2	u	-1%	-29%	3%
CC(C)N(CCC(=O)c1ccc2ccccc2c1)Cc1ccccc1	u	u	32µM*	-34%
CCOC(=O)c1[nH]c2ccccc2c1NC(=O)c1ccc(OC)c(OC)c1	x	-1%	x	-8%[10.9 µM]
COc1ccccc1-c1nc(C#N)c(N2CCc3ccccc3C2)o1	u	u	20µM*	-12%
COc1ncc2nc(-c3ccccc3)c(=O)n(-c3ccccc3)c2n1	u	-1%[11.4 µM]	u	-8%
COc1cccc(C2=NOC(C(=O)NCc3ccccc3)C2)c1 (stereo not drawn)	25µM*	6%	-19%	8%
COc1ccc(Cc2nnc(SCC(=O)Nc3ncc(C)s3)o2)cc1	-9%	6%	-16%	-6%
CCOc1ccc(Nc2nc(N)c(C(=O)c3ccccc3Cl)s2)cc1	x	u	x	-5%[10.9 µM]
Nc1c(C(=O)NC2CC2)c2nc3ccccc3nc2n1-c1ccc2c(c1)OCO2	6.3µM*	-4%	u	-2%
O=c1c(CCc2ccccc2)nc2cnc(Oc3cccc(Cl)c3)nc2n1C[C@H]1CCCO1	-16%	4%[11.4 µM]	20%	x
Cc1cc(C)n(-c2nc(NCC3CCCO3)c3c4c(sc3n2)COC(C)(C)C4)n1 (stereo not drawn)	13µM*	-4%	u	-14%
COc1cccc(-c2cc(NCc3ccccc3)ncn2)c1	u	1%[11.4 µM]	5µM*	-10%
CN(C)C(=O)c1ccc(-c2ccc3ncnc(NCc4cccnc4)c3c2)cc1	u	1%[11.4 µM]	u	7%
O=C(Oc1ccc(-c2cn3c(n2)SCC3)cc1)c1ccccc1	-5%	2%	16µM*	-30%
CCOC(=O)c1oc2ccccc2c1NC(=O)c1cccc(OC)c1OC	4µM*	3%	1%	-13%
c1ccc(-c2cnnc(SCc3cn4cccnc4n3)n2)cc1	10µM*	0%	1%	7%
CC1(C)CCC(NC(=O)[C@H](N)CCC(=O)O)CC1	2%	1%	-6%	x
C[C@@H](c1ccccc1)N1C(=O)[C@H]2[C@@H]3[C@H](O)[C@H](O)CC(=O)[C@H]3CC[C@H]2C1=O	x	x	26%[11.5 µM]	x
C[C@@H]1O[C@@H](OC[C@@H]2O[C@@H](Oc3c(-c4ccc(O)c(O)c4)oc4cc(O)cc(O)c4c3=O)[C@H](O)[C@H](O)[C@@H]2O)[C@H](O)[C@H](O)[C@@H]1O	u	-1%[11.4 µM]	x	x
Fc1cccc(-c2cc3nc4c(c(N5CCOCC5)n3n2)CCCC4)c1	10µM*	1%	3%	-9%
c1ccc(-c2csc(-c3nc4ccccc4[nH]3)n2)cc1	x	x	1.3µM*	-36%
N[C@H](CS(=O)O)C(=O)O	-2%	2%	x	x
O=C1C=C[C@@H](O)[C@H]2[C@@H]3C(=O)N(C[C@@H]4CCCO4)C(=O)[C@@H]3CC[C@H]12	x	x	33%[11.5 µM]	x
CO[C@@H]1/C=C\O[C@]2(C)Oc3c(C)c(O)c4c(O)c(c(CN5CCN(C)CC5)c(O)c4c3C2=O)NC(=O)/C(C)=C\C=C[C@@H](C)[C@@H](O)[C@H](C)[C@@H](O)C(C)[C@H](OC(C)=O)[C@@H]1C (stereo partly drawn)	x	x	x	-2%[10.9 µM]

Compound activity (PubChem)
